From PubChem BioAssay (NCI) come the findings set out here.

Compounds without any hit were thinned out: in the full panel of roughly 83,000, 20% have a hit.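 Testing used 96-well plates and a 48-hour single-concentration exposure. Example: -40 means 40% of the starting cells died.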 Unmarked numbers belong to inactive results. Calls of active or inactive are those of the source. Rule for the calls: active = growth percent below 10; inactive = the rest.

The subject of the first assay is SN12C renal. As to the kind of experiment: NCI-60 one-dose screen, 48 h (100 = growth as untreated, 0 = no growth, -100 = all killed). As to conditions: 10 µM unless noted.
Consider `O=C1NN(C(=O)c2ccc(Cl)cc2)C(c2ccccc2)=N/C1=C\c1ccc(F)cc1`, for which the growth is 78.1%.
The same measure, in the same setting: with `N[C@H]1CN(C(=O)c2cc3cc(Br)c(F)c(F)c3[nH]2)C[C@@H]1O` the figure was 95.7%; with `O=C1/C(=C/c2ccc(Cl)cc2)CN(Cc2cn(CCNc3ccnc4cc(Cl)ccc34)nn2)C/C1=C\c1ccc(Cl)cc1`, -76.1% (active); with `NC(=S)N/N=C1\CCCC(C(F)(F)F)C1` (configuration not stated), 85.1%.

The test system of the next assay is UO-31 renal. The description is as above. As to conditions: 10 µM unless noted.
Consider `O=c1cc(Cc2ccc([N+](=O)[O-])cc2)[nH]c(=O)[nH]1`, for which the growth is 67%.
On the same count and under the same terms, with `Cc1csc(NC(c2ccccc2)c2c(C)nc3ccccn23)n1` (configuration not stated) the figure was 76%.
On the same count and under the same terms, in the case of `Cc1ccc(/C=C2\CN(C(=O)CCN3CCC(=NO)CC3)C/C(=C\c3ccc(C)cc3)C2=O)cc1` it was -86% (active).
On to `O=C1Nc2ccc3c(c2/C1=C\c1cc2c(cc1Br)OCO2)OCO3`, for which the growth is -15.9% (active).
Turning to `c1ccc(-c2nc(N3CCNCC3)c3nc(-c4ccccc4)oc3n2)cc1`, the growth was -91.6% (active).
Consider `CCN(CC)c1ccc(CNc2ccnc3ccccc23)cc1`, for which the growth is 31.6%.
On the same count and under the same terms, with `CN(CCCCN(C[C@H]1Cc2ncccc2CN1)[C@H]1CCCc2cccnc21)C1CCC(F)(F)CC1` the figure was 67.6%.
For the compound `ClC(Cl)c1nc(-c2ccccc2)nc2cc(-c3ccccc3)nn12`, the growth was 58.7%.
Same read-out and setting: in the case of `O=[N+]([O-])c1ccc(OCCCOc2ccccc2)cc1` it was 87.2%.
In the case of `N#C/C(=C1C=C/C(=N/O)C(Cl)=C/1)c1ccc(Cl)cc1`, the growth is 44.9%.
Same read-out and setting: with `CCCCC(CC)OC(=O)C(Br)CC` (configuration not stated) the figure was 93.6%; with `C=C[C@@H]1C[C@@H]2Cc3c(C)cc(C)cc3N1O2`, 101%.
Same read-out and setting: with `C=C[C@@H]1C[C@@H]2Cc3ccccc3N1O2` the figure was 102%.
Same read-out and setting: with `CC(=O)OC[C@]12CC[C@H]3[C@@H](C[C@H]4O[C@]45CC=CC(=O)[C@]35C)[C@]1(O)CC[C@@]2(O)[C@@](C)(O)C1CC(C)=C(C)C(=O)O1` (some centres not stated) the figure was -18.5% (active); with `CO[C@H]1NC(=O)N(S(=O)(=O)c2ccc(Cl)cc2)[C@@H]1OC`, 88%.
As for `COC(=O)c1cc2cc(-c3ccc(OC)cc3)cnc2[nH]1`, the growth was 34.9%.
For the compound `O=C(Nc1cccc(-n2cc(-c3ccncc3)c(-c3ccc(Cl)c(O)c3)n2)c1)Nc1cc(C(F)(F)F)cc(C(F)(F)F)c1`, the growth was -34.4% (active).
Still for that read-out and setting: with `C[n+]1c(/C=C/c2c(O)ccc3ccccc23)ccc2ccccc21` the figure was 22.2%; with `COc1ccc(-c2cn(-c3cccc(C(=O)/C=C/c4cc(OC)c(OC)c(OC)c4)c3)c(=O)[nH]2)cc1OC`, 68.3%.
For the compound `C=C[C@@H]1C[C@H](O)Cc2c(C)cc(C)cc2N1`, the growth was 96%.
The same measure, in the same setting: with `O=C(O)Cc1cccc(=O)c(O)c1C(=O)O` the figure was 84.2%.
Still for that read-out and setting: in the case of `COc1cc(/C=C/C(=O)c2ccc(Nc3ncnc4cc(OC)c(OC)cc34)cc2)cc(OC)c1` it was 94.4%.
Take `COc1cc(/C=C/C(=O)c2cccc(-n3cc(-c4cc(OC)c(OC)c(OC)c4)[nH]c3=O)c2)cc(OC)c1OC`: the growth was 6.2% (active).
Same read-out and setting: with `COC1=C(OC)C(=O)C(CCCCCCCCCC[P+](c2ccccc2)(c2ccccc2)c2ccccc2)=C(C)C1=O` the figure was -18.2% (active).
The same measure, in the same setting: in the case of `C=C[C@@H]1C[C@H](O)Cc2ccccc2N1` it was 99.5%; in that of `CCN1C(=O)N(CC)C2C1NN=c1s/c(=C\c3cccnc3)c(=O)n12` (configuration not stated), 46.8%.
On the same count and under the same terms, in the case of `O=S(=O)(CC(O)(c1ccccc1)c1ccccc1)CC(O)(c1ccccc1)c1ccccc1` it was 92.9%; in that of `CCN(CC)CCCC(C)Nc1c2ccc(Cl)cc2nc2cc(OC)c(OC)cc12` (configuration not stated), -41% (active).
As for `CCCCCCCCCCCC(=O)NCCC[N+](C)(C)CC(=O)[O-]`, the growth is 97.6%.
Still for that read-out and setting: in the case of `CCOC(=O)/C(C#N)=C1/C(=O)Nc2ccccc21` it was 71.1%; in that of `Cn1c(=O)c2[nH]c(C3CC=CCC3)nc2n(C)c1=O` (configuration not stated), 72.3%.
The same measure, in the same setting: in the case of `O=[N+]([O-])c1cc(S(=O)(=O)Oc2ccccc2)ccc1Cl` it was -87.7% (active).
As to `C=C(C)[C@@H]1C[C@H](O)Cc2cc(F)ccc2N1`, the growth was 75.5%.
Turning to `COc1ccc2c(c1)[nH]c(=O)c1c3cccc(F)c3cn21`, the growth was 33.1%.
On the same count and under the same terms, with `CN(C)c1nc2c(N)ncnc2n1C1OC(CO)C(O)C1O` (configuration not stated) the figure was 79.5%.
On the same count and under the same terms, with `O=C1NN(C(=O)c2ccc(Cl)cc2)C(c2ccccc2)=N/C1=C\c1ccc(F)cc1` the figure was 75.6%; with `N[C@H]1CN(C(=O)c2cc3cc(Br)c(F)c(F)c3[nH]2)C[C@@H]1O`, 67.2%; with `O=C1/C(=C/c2ccc(Cl)cc2)CN(Cc2cn(CCNc3ccnc4cc(Cl)ccc34)nn2)C/C1=C\c1ccc(Cl)cc1`, -97.1% (active).
`NC(=S)N/N=C1\CCCC(C(F)(F)F)C1` (configuration not stated): the growth is 64.8%.

In a further assay the test system is TK-10 renal. The description is as above. As to conditions: 10 µM unless noted.
In the case of `O=c1cc(Cc2ccc([N+](=O)[O-])cc2)[nH]c(=O)[nH]1`, the growth was 97.9%.
Still for that read-out and setting: with `Cc1csc(NC(c2ccccc2)c2c(C)nc3ccccn23)n1` (configuration not stated) the figure was 111%; with `Cc1ccc(/C=C2\CN(C(=O)CCN3CCC(=NO)CC3)C/C(=C\c3ccc(C)cc3)C2=O)cc1`, 20.2%; with `O=C1Nc2ccc3c(c2/C1=C\c1cc2c(cc1Br)OCO2)OCO3`, -31.2% (active).
Still for that read-out and setting: in the case of `c1ccc(-c2nc(N3CCNCC3)c3nc(-c4ccccc4)oc3n2)cc1` it was -85.3% (active); in that of `CCN(CC)c1ccc(CNc2ccnc3ccccc23)cc1`, 60%; in that of `ClC(Cl)c1nc(-c2ccccc2)nc2cc(-c3ccccc3)nn12`, 21.6%.
Still for that read-out and setting: in the case of `O=[N+]([O-])c1ccc(OCCCOc2ccccc2)cc1` it was 97.5%.
As to `N#C/C(=C1C=C/C(=N/O)C(Cl)=C/1)c1ccc(Cl)cc1`, the growth was 51.2%.
Take `CCCCC(CC)OC(=O)C(Br)CC` (configuration not stated): the growth was 103%.
On the same count and under the same terms, in the case of `C=C[C@@H]1C[C@@H]2Cc3c(C)cc(C)cc3N1O2` it was 92.7%; in that of `C=C[C@@H]1C[C@@H]2Cc3ccccc3N1O2`, 108%.
On the same count and under the same terms, in the case of `CO[C@H]1NC(=O)N(S(=O)(=O)c2ccc(Cl)cc2)[C@@H]1OC` it was 103%.
Still for that read-out and setting: in the case of `COC(=O)c1cc2cc(-c3ccc(OC)cc3)cnc2[nH]1` it was 38.9%.
As for `O=C(Nc1cccc(-n2cc(-c3ccncc3)c(-c3ccc(Cl)c(O)c3)n2)c1)Nc1cc(C(F)(F)F)cc(C(F)(F)F)c1`, the growth is -24.6% (active).
For the compound `C[n+]1c(/C=C/c2c(O)ccc3ccccc23)ccc2ccccc21`, the growth was 49.1%.
Still for that read-out and setting: in the case of `COc1ccc(-c2cn(-c3cccc(C(=O)/C=C/c4cc(OC)c(OC)c(OC)c4)c3)c(=O)[nH]2)cc1OC` it was 96.1%.
The same measure, in the same setting: with `C=C[C@@H]1C[C@H](O)Cc2c(C)cc(C)cc2N1` the figure was 85.8%; with `O=C(O)Cc1cccc(=O)c(O)c1C(=O)O`, 108%; with `COc1cc(/C=C/C(=O)c2ccc(Nc3ncnc4cc(OC)c(OC)cc34)cc2)cc(OC)c1`, 104%.
Same read-out and setting: in the case of `COc1cc(/C=C/C(=O)c2cccc(-n3cc(-c4cc(OC)c(OC)c(OC)c4)[nH]c3=O)c2)cc(OC)c1OC` it was 27.8%; in that of `COC1=C(OC)C(=O)C(CCCCCCCCCC[P+](c2ccccc2)(c2ccccc2)c2ccccc2)=C(C)C1=O`, -56.7% (active).
Take `C=C[C@@H]1C[C@H](O)Cc2ccccc2N1`: the growth is 95.5%.
As to `CCN1C(=O)N(CC)C2C1NN=c1s/c(=C\c3cccnc3)c(=O)n12` (configuration not stated), the growth is 80.7%.
Still for that read-out and setting: with `O=S(=O)(CC(O)(c1ccccc1)c1ccccc1)CC(O)(c1ccccc1)c1ccccc1` the figure was 107%; with `CCCCCCCCCCCC(=O)NCCC[N+](C)(C)CC(=O)[O-]`, 76.6%; with `Cn1c(=O)c2[nH]c(C3CC=CCC3)nc2n(C)c1=O` (configuration not stated), 112%.
Same read-out and setting: with `O=[N+]([O-])c1cc(S(=O)(=O)Oc2ccccc2)ccc1Cl` the figure was 52.3%; with `C=C(C)[C@@H]1C[C@H](O)Cc2cc(F)ccc2N1`, 92.3%.
The same measure, in the same setting: in the case of `COc1ccc2c(c1)[nH]c(=O)c1c3cccc(F)c3cn21` it was 46.8%; in that of `CN(C)c1nc2c(N)ncnc2n1C1OC(CO)C(O)C1O` (configuration not stated), 107%; in that of `N[C@H]1CN(C(=O)c2cc3cc(Br)c(F)c(F)c3[nH]2)C[C@@H]1O`, 107%.
For the compound `O=C1/C(=C/c2ccc(Cl)cc2)CN(Cc2cn(CCNc3ccnc4cc(Cl)ccc34)nn2)C/C1=C\c1ccc(Cl)cc1`, the growth was -89% (active).
With `NC(=S)N/N=C1\CCCC(C(F)(F)F)C1` (configuration not stated), the growth is 112%.
